Results as given in PubChem BioAssay (NCATS).
Results filed as inconclusive are left out. Where a call stands in place of a potency, no number is given. Activity calls are given as the source filed them. Calls come from the whole dose curve.

molecular target: Atrial natriuretic peptide receptor 1 (Homo sapiens) (UniProt P16066); assay: Natriuretic polypeptide receptor (hNpr1) antagonism - Pilot CMLD screen (AID 1347052); conditions: HEK293 hNpr1 GloSensor cGMP luminescence, ANP-stimulated; series mostly up to 9.22 µM
Experimental: In order to identify small molecular compounds that inhibit the hNpr1 receptor we developed a high-throughput assay to measure inhibition of the guanylate cyclase activity of the receptor. cGMP production was measured using a circular permutated Firefly luciferase (FLuc) enzyme functionally linked to the cGMP binding domain of human phosphodiesterase 5 (GloSensor technology pGS-40F, (Fan, F. et al. 2008). The cGMP-sensor was expressed in human embryonic kidney 293 (HEK-293) cells and FLuc activity was measured after stimulation with hNrp agonist peptide. hNrp agonists activates the receptor's associated guanylyl cyclase (GC) domain producing cGMP which then binds to the GloSensor resulting in FLuc activation, the enzymatic activity of which can be measured as bioluminescence with addition of luciferin substrate.
This assay was initially piloted by testing with a small library of specialty compounds.
PROTOCOL TABLES (as described by Inglese J, Shamu CE and Guy RK. 2007)
SEQUENCE No. (e.g., 1, 2, 3, etc.); […] (e.g., Cells, Incubation, Reagent, etc.); VALUE and DESCRIPTION.
1. Cells. Seed 1500 HEK293 cGMP-sensor cells expressing hNpr1 per well in 4uL into Greiner 1536-well white/solid bottom high base, tissue culture-treated plates.
2. Incubation. Incubate plated cells at 37C in 5% CO2, 95% RH overnight.
3. Reagent. Add 1uL per well GloSensor reagent from Promega (2% final concentration) or CO2 independent media vehicle control to respective columns of Greiner 1536-well plates.
4. Incubation. Incubate plated cells at room temperature for 2 h, protect from light.
5. Compounds. Library compounds and A-71915 control added at 23 nL per well, transferred by Pin Tool.
6. Incubation. Incubate plated cells for 30 min. at room temperature, protect from light.
7. Detector. GloSensor baseline pre-read luminescence measured using CCD-based camera (Viewlux).
8. Compound. Add 1uL of hNppA peptide to 0.1 nM final concentration to stimulate hNpr1 or CO2 independent media as vehicle control.
9. Incubation. Incubate treated cells at room temperature for 20 min., protect from light.
10. Detector. GloSensor post-hNppA luminescence measured using CCD-based camera (Viewlux).
NOTES (numbers refer to Sequence numbers above)
1. HEK293 cells expressing hNpr1 and GIP/pGS-40F grown to 85-95% confluence (48-72 h) in T175 culture flasks (CO2 independent media supplemented with 10% FBS, 1% Pen/Strep antibiotics and 1 ug/mL puromycin). Trypsinize and harvest cells from T175 culture flasks and filter through 40 um cell strainer. Cells counted with Invitrogen Countess (30,000,000 - 50,000,000 cells/flask). Cells diluted to a final concentration of 375 cells/uL in CO2 independent media and a Millipore multidrop used to dispense 1500 cells per well (4uL/well) into 13 1536-well Greiner White/Solid bottom, high base tissue-culture treated (TC) plates and one Aurora 1536-well Black/Clear bottom, low base, TC plate (for visual inspection of cell health throughout the duration of the assay).
2. Cells incubated overnight at ambient temperature, 24 h. at 37C in 95% RH incubator protected from light, covered with metal lid with gas-exchange holes.
3. Prepare GloSensor Reagent (Promega): Reconstitute GloSensor luciferase substrate by adding 8.2mL Hepes buffer to 250mg substrate, mix well, protect from light and stored at -80C. Prepare a fresh 12% GloSensor solution in CO2 independent supplemented plating media (see above). Mix well and store at ambient temperature, protected from light. 1uL 12% GloSensor Luciferase Reagent added (2% final concentration) to respective columns of 13 x 1536-well Greiner plate with BioRaptr, 1uL CO2 independent plating media added to respective columns as vehicle control with BioRaptr.
4. Cells incubated for 2 h. at ambient temperature, protected from light with metal lid with gas-exchange holes.
5. A-71915 stock solution prepared (10 mM in DMSO). […]

Chain of Atrial natriuretic peptide receptor 1 (Homo sapiens) (P16066 whole entry, looked up, the tested form may be a part): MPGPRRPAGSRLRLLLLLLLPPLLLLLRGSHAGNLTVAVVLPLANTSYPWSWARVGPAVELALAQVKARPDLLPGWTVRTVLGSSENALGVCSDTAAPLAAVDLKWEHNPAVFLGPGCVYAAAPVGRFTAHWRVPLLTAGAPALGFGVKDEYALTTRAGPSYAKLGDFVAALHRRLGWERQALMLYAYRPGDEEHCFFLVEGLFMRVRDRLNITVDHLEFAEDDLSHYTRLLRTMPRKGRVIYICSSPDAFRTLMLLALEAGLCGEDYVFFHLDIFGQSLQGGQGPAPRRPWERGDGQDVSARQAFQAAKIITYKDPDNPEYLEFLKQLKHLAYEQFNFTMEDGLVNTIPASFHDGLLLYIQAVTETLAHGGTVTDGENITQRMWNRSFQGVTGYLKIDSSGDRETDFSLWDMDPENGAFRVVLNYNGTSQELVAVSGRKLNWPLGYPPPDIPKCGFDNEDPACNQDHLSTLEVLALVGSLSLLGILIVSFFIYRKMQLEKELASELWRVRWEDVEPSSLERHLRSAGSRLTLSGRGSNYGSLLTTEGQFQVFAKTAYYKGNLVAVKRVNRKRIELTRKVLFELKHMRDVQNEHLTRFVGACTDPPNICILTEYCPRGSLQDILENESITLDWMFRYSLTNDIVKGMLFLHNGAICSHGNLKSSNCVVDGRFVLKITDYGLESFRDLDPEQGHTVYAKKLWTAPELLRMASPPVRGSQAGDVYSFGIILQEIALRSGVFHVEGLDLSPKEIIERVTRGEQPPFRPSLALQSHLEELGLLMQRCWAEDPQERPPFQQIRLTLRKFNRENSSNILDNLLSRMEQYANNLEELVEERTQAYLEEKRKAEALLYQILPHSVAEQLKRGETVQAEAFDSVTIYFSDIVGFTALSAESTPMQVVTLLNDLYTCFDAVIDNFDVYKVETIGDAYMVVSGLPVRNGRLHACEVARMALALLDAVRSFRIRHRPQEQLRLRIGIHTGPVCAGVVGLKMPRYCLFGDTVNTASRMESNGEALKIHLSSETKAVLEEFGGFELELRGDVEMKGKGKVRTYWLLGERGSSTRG

| SMILES | Potency |
| --- | --- |
| C=CCOC(=O)N[C@H](c1cccc(C(F)(F)F)c1)C(C(C)=O)C(C)=O | inactive |
| CC(CCN1CCCCc2nc(C)c(C)cc21)=NO[C@H](C)c1cn([C@@H]2COC[C@@H]2O)nn1 | inactive |
| COC1=C[C@H](C(=O)NCc2ccc(Cl)cc2)C(C)C(c2ccccc2)CC1=O (stereo not given in full) | inactive |
| CCOC(=O)C1=CN(CCc2cn(Cc3ccccc3)nn2)C(=O)NC1c1ccccc1 (stereo not given) | inactive |
| COC(=O)CC=C1c2ccccc2[C@@H](NC(=O)OC)[C@@H]1C | inactive |
| COC(=O)C1=C(C(=O)OC)[C@@H]2N(C)c3ccccc3[C@@]23CCC(=O)N(CC(C)C)C3=N1 | inactive |
| COC1=C(C(=O)c2ccccc2)C(=O)[C@@]2(CC=C(C)C)CC(C#N)C[C@@]1(CC=C(C)C)C2=O (stereo not given in full) | inactive |
| C[C@H]1C=CCC(=O)N[C@@H](c2ccccc2)[C@@H](C)C=CCC(=O)N[C@@H]1c1ccccc1 | inactive |
| COC(=O)N[C@@H](CCc1ccccc1)[C@]1(C(=O)OC)CCCC1=O | inactive |
| COC(=O)[C@@]1(C=C[C@@H](C)[C@H](OC)c2ccccc2Br)[C@@H]2OCCC[C@@H]21 | inactive |
| COc1cc2c(c(OC)c1OC)[C@@]1(c3ccccc3)CCCCC[C@H]1[C@@H]2NC(=O)C(F)(F)F | inactive |
| COC(=O)CC1OC1[C@H](C)[C@@H](OC)C(C)C (stereo not given in full) | inactive |
| CC(=O)OC[C@H]1O[C@H](CC=NOC[C@@H](O)COCc2ccco2)C=C[C@H]1OC(C)=O | inactive |
| COc1ccc(-c2nc(-c3ccccc3)c(NC(C)(C)C)o2)cc1 | inactive |
| COc1cccc([C@@H]2Oc3ccc(OC)cc3[C@H](O)[C@@H]2O)c1 | inactive |
| Cc1cccc(C)c1Nc1oc(-c2ccccc2)nc1-c1ccccc1 | inactive |
| CCN1C(=NCCCCO)NC(c2cccc(C(F)(F)F)c2)C(C(=O)OC)=C1C (stereo not given) | inactive |
| C[C@H]1CCCC(=O)N[C@@H](c2ccccc2)[C@@H](C)CCCC(=O)N[C@@H]1c1ccccc1 | inactive |
| COc1ccc2c(c1)CO[C@H]([C@H](O)CBr)[C@H]2C=Cc1ccccc1 | inactive |
| COC1=C[C@H](C(=O)NCc2ccc(Br)cc2)[C@H](C)[C@@H](c2ccccc2)CC1=O | inactive |

| SMILES | Potency |
| --- | --- |
| COC(=O)[C@H]1O[C@@H](c2cc(OC)c(C)c(OC)c2OCc2ccccc2)[C@H](C)[C@@H]2O[C@]12C | inactive |
| COCCN1C=C2C(=O)C(C)(OC(=O)C3CCCC3)C(=O)C=C2C=C1c1ccsc1 (stereo not given) | inactive |
| C=CCN=C1NC(c2cccc(F)c2)C(C(=O)OC)=C(C)N1Cc1ccccc1 (stereo not given) | inactive |
| C[C@@H]1CC2=CCCC2[C@]2(O1)C(=O)N(Cc1ccc(F)cc1)c1cccc(Br)c12 (stereo not given in full) | inactive |
| C=CCOC(=O)C1=C(C)N(CC)C(=O)NC1c1ccccc1 (stereo not given) | inactive |
| CC(C)C(=O)N[C@H]1CCCN1C(=O)C=Cc1ccccc1 | inactive |
| COCCN1C=C2C(=O)C(C)(OC(=O)C3CCCC3)C(=O)C(c3ccccc3)=C2C=C1CCCC(=O)OC (stereo not given) | inactive |
| COc1cccc([C@H]2Oc3ccc(OC)cc3C(=NO[C@@H](C)CN3CCCCc4nc(C)c(C)cc43)[C@H]2O)c1 | inactive |
| N#Cc1ccc2c(c1)C[C@]1(c3ccsc3)Oc3c(c(=O)oc4ccccc34)[C@H]2O1 | inactive |
| COC(=O)C12CC3(CCC4C5C(C(OCc6ccccc6)C41)C52)OCCO3 (stereo not given) | inactive |
| CCCNC(=O)N1C2=NC(C(=O)OC)=C(C(=O)OC)[C@@H]3N(C)c4ccc(OC)cc4[C@]23C[C@H]1C(=O)OC | inactive |
| C#CCCOC(=O)N1C2=NC(C(=O)OC)=C(C(=O)OC)[C@@H]3N(CC=C)c4ccccc4[C@]23C[C@H]1C(=O)OC | inactive |
| Fc1ccccc1-c1nc(-c2ccccc2)oc1NCc1ccccc1 | inactive |
| COCCN1C(=O)CC[C@@]23C1=NC(C(=O)OC)=C(C(=O)OC)[C@@H]2N(Cc1ccccc1)c1ccccc13 | inactive |
| C=CCOC(=O)N[C@H](c1ccc2ccccc2c1)[C@H](C)C=CCC(=O)OC | inactive |
| CCCNC(=O)OC[C@H]1O[C@H](CCON=C(C)CCN2CCCc3nc(C)c(C)cc32)C=C[C@H]1Oc1ccc(OC)cc1 | inactive |
| COC(=O)[C@H](COC(C)(C)C)NC(=O)O[C@@H]1C(=O)c2cc(Br)ccc2O[C@H]1c1ccc2c(c1)OCO2 | inactive |
| CC(C)OC(=O)[C@H](C)NC(=O)N1CCc2nc(-c3ccccc3)c3c(c2C1)CO[C@@H](C)C3 | inactive |
| CCCCc1nc2c(c3c1C[C@H](C)OC3)CN(S(=O)(=O)CCCC)CC2 | inactive |
| C[C@H]1CC[C@H]2C(=O)N[C@H](Cc3ccccc3)C(=O)N2[C@H]1c1ccccc1 | inactive |
